Source: PubChem BioAssay AID504660 (National Center for Advancing Translational Sciences (NCATS), 2011)
Where “and” joins values, the source holds several entries; their conditions need not be identical. Identical values can stand only once. Out of some 360,000 compounds screened, about 3,700 (1%) were called active. Cut-off read from the data, not from the text of the source: active = activation above about 30%; inactive = the rest. The full list was thinned out, with actives kept by preference.

target: D(1A) dopamine receptor (Homo sapiens) (UniProt P21728); assay: Allosteric Agonists of the Human D1 Dopamine Receptor: qHTS; conditions: HEK293 T-REx D1 cells, calcium flux, agonist mode; at 2 µM; hits give high values; note: 0% is about no effect
Sequence (P21728 whole entry, looked up): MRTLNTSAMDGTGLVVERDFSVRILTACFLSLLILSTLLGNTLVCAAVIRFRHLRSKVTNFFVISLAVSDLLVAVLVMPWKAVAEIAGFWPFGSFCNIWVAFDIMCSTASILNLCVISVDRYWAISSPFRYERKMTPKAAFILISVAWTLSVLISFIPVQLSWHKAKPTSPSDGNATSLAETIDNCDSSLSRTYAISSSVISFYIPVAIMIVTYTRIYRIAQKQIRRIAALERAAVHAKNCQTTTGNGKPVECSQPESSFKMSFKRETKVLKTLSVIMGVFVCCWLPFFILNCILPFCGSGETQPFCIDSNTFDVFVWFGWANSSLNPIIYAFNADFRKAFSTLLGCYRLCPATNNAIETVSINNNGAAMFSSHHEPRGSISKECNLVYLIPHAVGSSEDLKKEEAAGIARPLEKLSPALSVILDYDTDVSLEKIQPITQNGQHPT
In short: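 Tetracycline-induced HEK293 TREx D1 cells, force-coupled to calcium signalling, were dye-loaded with a no-wash calcium kit. Compound was pin-added after a 10 s baseline. Fluorescence was read kinetically at 1 cycle/s for 180 s, with calcium rises flagged as agonism.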

| SMILES | activation |
| --- | --- |
| CC(NC(=S)Nc1ccc(OC(F)F)cc1)c1ccc(F)cc1 (configuration not stated) | 41.7% (active) |
| CCN(CC)c1ccc(NC(=O)CN2CCN(CC(=O)Nc3ccc(Cl)cc3)CC2)cc1 | 2.48% (inactive) |
| CCOc1ccc(-n2c(C)nc3c(cnn3-c3ccc(C)cc3)c2=O)cc1 | 0.209% (inactive) |
| CCCCc1nn2c(=O)cc(COC(=O)c3ccc(NC(=O)c4ccccc4C)cc3)nc2s1 | 4.38% (inactive) |
| CC1=C(C(=O)OCC(C)C)C(c2ccc(OCc3ccccc3)cc2)N2C(=O)CCSC2=N1 (configuration not stated) | 13.9% (inactive) |
| Cn1c(=O)c2c(nc(SCC(=O)Nc3ccc(F)cc3)n2Cc2ccc(Cl)cc2)n(C)c1=O | -0.966% (inactive) |
| COc1cccc(-c2ccc3c(c2)S(=O)(=O)c2cccc(C(=O)O)c2C3=O)c1OC | 0.629% (inactive) |
| O=c1c2ccccc2[nH]c(=S)n1CCN1CCC(=C(c2ccc(F)cc2)c2ccc(F)cc2)CC1 | 0.942% (inactive) |
| COc1cc(C(=S)NCc2ccccc2)cc(Br)c1O | 1.7% (inactive) |
| COc1cccc(NS(=O)(=O)c2ccc3[nH]cc(C(=O)NCCCOC(C)C)c(=O)c3c2)c1 | 122% (active) |
| Cc1c(CCO)sc[n+]1CC(=O)OC12CC3CC(CC(C3)C1)C2 | 2.73% (inactive) |
| CCCc1cc(=O)n2[nH]c(NCc3ccc(CC)cc3)nc2n1 | 1.79% (inactive) |
| O=C(/C=C(O)/C=C/c1ccc(O)cc1)/C=C/c1ccc(O)cc1 | 432% (active) |
| CC(C)NC(=O)c1nn(-c2ccccc2F)nc1CO | 1.01% (inactive) |
| Cc1ccc(N(C)C(=O)C2CCN(S(=O)(=O)c3ccc4c(c3)CCCN4C(=O)C3CCC3)CC2)cc1 | 5.77% (inactive) |
| CCOc1ccc(Cn2nnc(C(=O)NCc3ccccc3)c2N)cc1 | 36.7% (active) |
| Cc1ccc(S(=O)(=O)NC(N)=NCCC[C@@H](NC(=O)CNC(=O)c2ccccc2)C(=O)Nc2cc(C(F)(F)F)ccc2Cl)cc1 | 4.3% (inactive) |
| N=c1c2c(-c3ccccc3)c(-c3ccccc3)n(Cc3ccccc3)c2ncn1CCCO | 112% (active) |
| CCOC(=O)c1c(C)oc2ccc(N(C(=O)c3ccncc3)S(=O)(=O)c3ccc(CC)cc3)cc12 | 2.86% (inactive) |

| SMILES | activation |
| --- | --- |
| Cc1nnc(NC(=O)CSc2nc3c([nH]c4ccccc43)c(=O)n2-c2cccc(Cl)c2)s1 | -0.131% (inactive) |
| COc1ccc(-c2ccc(CNCCCN3CCOCC3)o2)cc1Cl | 3.69% (inactive) |
| Cc1ccc(C)n1-c1nnc(N2CCC(C(=O)NCc3ccc(F)cc3)CC2)s1 | 2.04% (inactive) |
| COC(=O)c1c(NC(C)=O)sc(C(=O)Nc2ccccc2OC)c1C | 2.77% (inactive) |
| Cc1ccc(NC(=O)C(C)c2cccc(C(=O)c3ccccc3)c2)cc1 (configuration not stated) | 18.8% (inactive) |
| CN(c1ccccc1)c1ccc(/C=c2\s/c(=C(/C#N)C(=O)C(C)(C)C)n(Cc3ccco3)c2=O)cc1 | 86% (active) |
| CCCCCCCCCCOC(=O)C[N+](C)(C)CC1CCCCC1O (configuration not stated) | 31.1% (active) |
| Fc1ccc(-n2ncc3c(Nc4ccc(Oc5ccccc5)cc4)ncnc32)cc1 | 0.314% (inactive) |
| CN(C)c1ccc(NC(=O)CSc2nc(-c3ccco3)cc(C(F)(F)F)n2)cc1 | -0.482% (inactive) |
| CC(C)c1ccc(NC(=O)Cn2c3ncccc3c(=O)n2-c2ccccc2)cc1 | 2.49% (inactive) |
| N#CN1CCC(NS(=O)(=O)c2cccc(F)c2)C1 (configuration not stated) | 0.986% (inactive) |
| N=c1n(Cc2ccc(Cl)cc2)c2ccccc2n1CC(O)c1ccco1 (configuration not stated) | 92.6% (active) |
| O=C(Nc1nnc(S(=O)(=O)N2CCCc3ccccc32)s1)c1cccc(F)c1 | 0.00305% (inactive) |
| Cc1cccc(NC(=O)c2cccc(C(=O)Nc3cccc(C)c3C)n2)c1C | 2.25% (inactive) |
| COC(=O)c1sc(-c2ccc(C(C)(C)C)cc2)cc1NC(=O)/C=C/C(=O)O | 33% (active) |
| COC(=O)CNS(=O)(=O)c1ccc(Cc2ccc(S(=O)(=O)NCC(=O)OC)cc2)cc1 | 2.26% (inactive) |
| Cn1c(=O)[nH]c(=O)c2c1nc(NCCc1ccccc1)n2Cc1ccc(F)cc1 | -2.2% (inactive) |
| CN(Cc1ccccc1)CC(O)COc1ccc(CNCc2cc3ccccc3s2)cc1 (configuration not stated) | 36.8% (active) |
| CCOC(=O)c1cc2c(=O)n3ccccc3nc2n(CCCOC)c1=NC(=O)C(C)Oc1ccccc1 (configuration not stated) | -0.224% (inactive) |

| SMILES | activation |
| --- | --- |
| CC(C)C(=O)Nc1nc2c(s1)CC(C(C)(C)C)CC2 (configuration not stated) | 1.03% (inactive) |
| O=C(Nc1cc(Cl)cc(Cl)c1)c1ccc2c(c1)N(Cc1cccc(Cl)c1)C(=O)c1ccccc1S2=O (configuration not stated) | 6.19% (inactive) |
| Cc1c(Cl)cccc1NC(=O)C1CCCN(C(=O)c2cnn(-c3ccccc3)c2-n2cccc2)C1 (configuration not stated) | 4.43% (inactive) |
| CCc1ccccc1NC(=O)c1cc(-c2ccc3c(c2)OCO3)on1 | 1.41% (inactive) and 1.39% (inactive) |
| O=C(NCCCN1CCCCC1)c1ccc2c(c1)NC(=O)C(N1CCOCC1)S2 (configuration not stated) | 1.92% (inactive) |
| CCOc1ccc(NC(=O)c2cn(C3CCCCC3)c(=O)c3c2c2ccccc2n3C)cc1 | 2.25% (inactive) |
| C=CCC(NC(=O)Cc1ccccc1)C(=O)NCCC (configuration not stated) | -1.62% (inactive) |
| O=C(CC(c1cccs1)N1Cc2ccccc2C1=O)Nc1ccc(F)c(F)c1 (configuration not stated) | 10.6% (inactive) |
| Cc1c(NC(=O)c2cc(-c3ccc(Cl)s3)nc3ccccc23)c(=O)n(-c2ccccc2)n1C | 0.635% (inactive) |
| COc1ccc(C2(C)NC(=O)N(CC(=O)c3ccc4c(c3)OCO4)C2=O)cc1 (configuration not stated) | 38.5% (active) |
| Cc1ccc(NC(=O)COC(=O)CNC(=O)c2ccc(Cl)cc2Cl)cc1S(=O)(=O)N1CCOCC1 | 31.1% (active) |
| CCOc1ccc(N(Cc2ccccc2)C(=O)c2nc(S(C)(=O)=O)ncc2Cl)cc1 | 1.14% (inactive) |
| O=C(CSc1ncc(CO)n1Cc1ccc(F)cc1)NCc1ccco1 | 1.99% (inactive) |
| Cc1ccc(N2CC(NC(=O)Cc3cccs3)CC2=O)cc1 (configuration not stated) | -0.478% (inactive) |
| COc1ccccc1-c1noc(-c2ccc(NCc3ccccc3)c([N+](=O)[O-])c2)n1 | -1.19% (inactive) |
| COc1ccccc1CNC(=O)c1ccc(CS(=O)c2ccccc2Cl)o1 (configuration not stated) | 6.51% (inactive) |
| Cc1ccc(Cn2ncc3c4sc(C)cc4n(C)c3c2=O)c(C)c1 | 3.45% (inactive) |
| CCCCNC(=O)c1c[nH]c2ccc(S(=O)(=O)Nc3ccc(OCC)cc3)cc2c1=O | 5.78% (inactive) |
| CCc1nnc(SCC(=O)Nc2cc(OC)ccc2OC)nc1CC | 0.834% (inactive) |
